Data published in PubChem BioAssay (NCATS).
Inconclusive results are not listed. Where a call stands in place of a potency, no number is given. Activity calls are given as the source filed them. Unless noted, calls follow the shape of the full dose curve.

Columns and labels:
[1] = biological target: Alpha-galactosidase (Coffea arabica) (UniProt Q42656); assay: Counterscreen for Glucocerebrosidase Inhibitors: qHTS Assay for Coffee Bean alpha-Galactosidase at pH 4.5 (AID 957; active = well fitted curve in the direction sought with a large enough effect; an effect the other way counts as inactive or inconclusive)
Sequence of Alpha-galactosidase (Coffea arabica) (Q42656 whole entry, looked up): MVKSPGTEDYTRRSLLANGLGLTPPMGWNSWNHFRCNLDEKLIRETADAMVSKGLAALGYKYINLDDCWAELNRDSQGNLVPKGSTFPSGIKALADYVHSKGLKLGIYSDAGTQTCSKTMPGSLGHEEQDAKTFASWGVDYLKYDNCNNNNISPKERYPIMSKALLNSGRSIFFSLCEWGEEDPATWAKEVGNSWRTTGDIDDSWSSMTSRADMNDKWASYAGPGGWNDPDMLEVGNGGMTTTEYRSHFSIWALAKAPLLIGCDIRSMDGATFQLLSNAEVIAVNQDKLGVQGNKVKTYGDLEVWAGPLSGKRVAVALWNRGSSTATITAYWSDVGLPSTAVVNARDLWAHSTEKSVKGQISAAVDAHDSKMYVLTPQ
Procedure, shortened: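 Green coffee bean enzyme (2 nM final) was incubated with compounds (0.7 nM to 77 uM) and 4-methylumbelliferyl alpha-D-galactopyranoside (80 uM final) in 50 mM citric acid, 0.005% Tween-20, pH 4.5, 20 min at room temperature; AC50 from Hill fits.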

[2] = biological target: Alpha-galactosidase (Coffea arabica) (UniProt Q42656); assay: Counterscreen for Glucocerebrosidase Inhibitors: qHTS Assay for Coffee Bean alpha-Galactosidase at pH 5.9 (AID 998; active = well fitted curve in the direction sought with a large enough effect; an effect the other way counts as inactive or inconclusive)
Procedure, shortened: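 Green coffee bean enzyme (2 nM) with 4-methylumbelliferyl alpha-D-galactopyranoside (80 uM) in 50 mM citric acid, 0.005% Tween-20, pH 5.9, 20 min at room temperature; compounds 0.7 nM–77 uM. Stopped at pH 10, fluorescence Ex365/Em440; Hill-fit AC50.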

[3] = Validation screen for inhibitors of Lassa infection (AID 463096)
[4] = Inducers of the Endoplasmic Reticulum Stress Response (ERSR) in human glioma: Validation (AID 504836; active = well fitted curve in the direction sought with a large enough effect; an effect the other way counts as inactive or inconclusive)
Procedure, shortened: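 Stably transfected U87-MG glioma cells carrying a GRP78-based luciferase sensor; 16 h compound incubation. Luminescence end-point read 10 min after Bright-Glo addition at room temperature.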

[5] = qHTS for Inhibitors of the Functional Ribonucleoprotein Complex (vRNP) of Lassa (LASV) Arenavirus: LASV Primary Screen - GLuc reporter signal (AID 1347082; calls by dose curve; tested in HEK293 reporter line; also: nearly all actives have a fitted effect of over 60% in size; also: potency is read from the fitted curve at half-maximal effect)
[6] = qHTS for Inhibitors of the Functional Ribonucleoprotein Complex (vRNP) of Lassa (LASV) Arenavirus: Viability assay - alamar blue signal for LASV Primary Screen (AID 1347083; calls by dose curve; tested in HEK293 reporter line; also: nearly all actives have a fitted effect of over 80% in size; also: potency is read from the fitted curve at half-maximal effect)
[7] = qHTS for Inhibitors of the Functional Ribonucleoprotein Complex (vRNP) of Lymphocytic Choriomeningitis Arenaviruses (LCMV): Viability assay - alamar blue signal for LCMV Primary Screen (AID 1347085; calls by dose curve; tested in HEK293 reporter line; also: nearly all actives have a fitted effect of over 80% in size; also: potency is read from the fitted curve at half-maximal effect)
[8] = biological target: Nucleoprotein (Lymphocytic choriomeningitis virus (strain Armstrong)) (UniProt P09992); assay: qHTS for Inhibitors of the Functional Ribonucleoprotein Complex (vRNP) of Lymphocytic Choriomeningitis Arenaviruses (LCMV): LCMV Primary Screen - GLuc reporter signal (AID 1347086); also: nearly all actives have a fitted effect of over 70% in size; also: potency is read from the fitted curve at half-maximal effect
Sequence of Nucleoprotein (Lymphocytic choriomeningitis virus (strain Armstrong)) (P09992 whole entry, looked up): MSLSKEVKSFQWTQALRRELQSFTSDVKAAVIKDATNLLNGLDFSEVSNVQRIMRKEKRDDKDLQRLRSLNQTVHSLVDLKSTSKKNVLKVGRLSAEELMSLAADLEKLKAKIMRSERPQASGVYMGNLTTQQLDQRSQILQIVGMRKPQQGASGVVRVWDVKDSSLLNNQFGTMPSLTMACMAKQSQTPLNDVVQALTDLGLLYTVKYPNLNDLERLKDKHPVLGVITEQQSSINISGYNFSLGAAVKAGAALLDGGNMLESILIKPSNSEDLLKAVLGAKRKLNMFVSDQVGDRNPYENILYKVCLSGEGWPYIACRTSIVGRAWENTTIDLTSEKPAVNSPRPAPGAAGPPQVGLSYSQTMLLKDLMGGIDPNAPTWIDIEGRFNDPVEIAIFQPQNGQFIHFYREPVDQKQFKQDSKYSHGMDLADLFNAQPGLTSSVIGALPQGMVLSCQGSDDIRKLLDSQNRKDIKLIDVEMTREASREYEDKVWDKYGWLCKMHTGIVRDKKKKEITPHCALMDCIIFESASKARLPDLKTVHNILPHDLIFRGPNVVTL

[9] = Cytotoxicity counterscreen for inhibitors of SARS-CoV-2 cell entry (AID 1645845); also: nearly all actives have a fitted effect of over 50% in size
Procedure, shortened: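 HEK293-ACE2 cells (Expi293F stably expressing human ACE2) seeded overnight, then compound for 1 h plus 48 h at 37C. Viability as ATP content by luminescence; normalized to wells with cells and media-only wells.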

[10] = biological target: Cytochrome P450 3A4 (Homo sapiens) (UniProt P08684); assay: qHTS Assay for Activators of Cytochrome P450 3A4 (AID 885; active = well fitted curve in the direction sought with a large enough effect; an effect the other way counts as inactive or inconclusive; also: nearly all actives have a fitted effect of over 65% in size)
Sequence of Cytochrome P450 3A4 (Homo sapiens) (P08684 whole entry, looked up): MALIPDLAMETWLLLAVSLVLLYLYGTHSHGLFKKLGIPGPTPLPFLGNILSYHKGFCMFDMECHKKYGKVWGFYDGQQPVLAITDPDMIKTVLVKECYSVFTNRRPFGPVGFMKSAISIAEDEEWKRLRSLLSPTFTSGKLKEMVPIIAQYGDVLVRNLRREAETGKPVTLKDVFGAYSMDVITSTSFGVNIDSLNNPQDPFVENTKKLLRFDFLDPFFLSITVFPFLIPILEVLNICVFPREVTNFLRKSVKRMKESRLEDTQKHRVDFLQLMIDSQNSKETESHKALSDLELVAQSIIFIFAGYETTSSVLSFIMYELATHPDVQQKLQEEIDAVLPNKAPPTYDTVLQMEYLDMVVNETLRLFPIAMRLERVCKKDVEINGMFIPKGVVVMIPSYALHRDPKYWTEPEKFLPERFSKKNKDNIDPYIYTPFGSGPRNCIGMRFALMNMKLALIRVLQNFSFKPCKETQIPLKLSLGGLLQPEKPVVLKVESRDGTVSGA
Procedure, shortened: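 Steps: enzyme/substrate mix dispensed; compound added, 10 min RT; NADPH regeneration solution added, 60 min RT; luciferin detection buffer stops reaction; 20 min later luminescence measured.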

[11] = Primary qHTS to identify inhibitors of SARS-CoV-2 cell entry (AID 1645846); conditions: activity change, negative = inhibition: at 57.1 µM (top of the series) unless noted; also: nearly all actives have a fitted effect of over 45% in size; also: potency is read from the fitted curve at half-maximal effect
Procedure, shortened: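 Using luciferase-reporting pseudoviruses carrying Wuhan-Hu-1 spike, the screen tracks entry into stably ACE2-expressing cells over 48 hr. Activity is expressed relative to spike particles versus particles lacking any fusion protein.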

[12] = qHTS profiling of the MIPE4 collection as inhibitors of Plasmodium falciparum (3D7) proliferation (AID 743344; call rule not given here); conditions: P. falciparum 3D7 in erythrocytes, SYBR Green DNA fluorescence, 72 h; at 28.5 µM (top of the series) unless noted
Procedure, shortened: (§1)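 Erythrocytes infected with P. falciparum (0.3% parasitemia, 2.5% hematocrit) incubated with compounds 72 h at 37 C, 5% CO2. Lysis with saponin/Triton buffer containing SYBR Green I, overnight at room temperature in the dark; DNA fluorescence (485/535 nm) normalised to 0.29 uM artemisinin and DMSO.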

[13] = qHTS profiling of the MIPE4 collection as inhibitors of Plasmodium falciparum (HB3) proliferation (AID 743347; call rule not given here); conditions: P. falciparum HB3 in erythrocytes, SYBR Green DNA, 72 h; at 28.5 µM (top of the series) unless noted
Procedure, shortened: as §1

[14] = biological target: Bile acid receptor (Homo sapiens) (UniProt Q96RI1); assay: qHTS assay for small molecule agonists of farnesoid X receptor signaling (AID 588527); conditions: HEK293T FXR-UAS-bla, beta-lactamase ratio, 16 h; activation: stronger effect = higher value
Sequence of Bile acid receptor (Homo sapiens) (Q96RI1 whole entry, looked up): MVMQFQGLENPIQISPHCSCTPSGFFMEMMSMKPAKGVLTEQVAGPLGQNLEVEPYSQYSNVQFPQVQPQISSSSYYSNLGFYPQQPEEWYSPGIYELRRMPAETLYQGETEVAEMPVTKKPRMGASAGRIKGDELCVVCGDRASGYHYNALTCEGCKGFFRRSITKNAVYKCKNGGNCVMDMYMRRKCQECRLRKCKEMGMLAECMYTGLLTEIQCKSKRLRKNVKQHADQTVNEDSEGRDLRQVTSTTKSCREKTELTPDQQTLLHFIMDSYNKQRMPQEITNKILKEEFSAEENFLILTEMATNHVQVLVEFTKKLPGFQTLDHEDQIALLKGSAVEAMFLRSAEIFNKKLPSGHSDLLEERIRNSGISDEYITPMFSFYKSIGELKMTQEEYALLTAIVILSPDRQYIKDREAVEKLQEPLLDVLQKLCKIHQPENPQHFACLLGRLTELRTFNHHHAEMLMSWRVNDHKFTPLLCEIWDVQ
Procedure, shortened: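 Read-out: beta-lactamase reporter fluorescence with CCF4 substrate in GeneBLAzer FXR-UAS-bla HEK293T cells, after 16 h compound exposure at 37 C. Response scaled between DMSO basal (0%) and chenodeoxycholic acid at 100 uM (100%).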

[15] = qHTS assay for small molecule agonists of the antioxidant response element (ARE) signaling pathway (AID 651741; active = well fitted activation curve with a large enough effect in the signal ratio; the % refers to the signal ratio; also: potency is read from the fitted curve at half-maximal effect)
Procedure, shortened: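 HepG2 ARE-bla cells plated at 2,000 cells/well and incubated 5 h at 37 C/5% CO2 received 23 nL compound in DMSO. After 16 h at 37 C, LiveBLAzer B/G FRET substrate was applied for 2 h at room temperature and fluorescence read.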

NCCCCNCCCN
outcome [1]: inactive
outcome [2]: inactive
Potency [3]: inactive
outcome [4]: inactive
Potency [5]: inactive
Potency [6]: inactive
Potency [7]: inactive
Potency [8]: inactive
Potency [9]: inactive

O=c1c(O)c(-c2cc(O)c(O)c(O)c2)oc2cc(O)cc(O)c12
Potency [10]: inactive
outcome [1]: inactive
outcome [2]: inactive
outcome [4]: inactive
Potency [5]: inactive
Potency [6]: inactive
Potency [7]: inactive
Potency [8]: inactive
Potency [9]: inactive
Potency [11]: inactive

O=C(c1ccc(C(=O)N2CCC(N3CCCC3)CC2)c(Nc2ccccc2)c1)N1CCC(N2CCCC2)CC1
Potency [5]: inactive
Potency [6]: inactive
Potency [7]: inactive
Potency [8]: inactive
activity change, negative = inhibition [11]: -24.6%

COC[C@H](NC(=O)c1cnc(C)s1)C(=O)N[C@@H](COC)C(=O)N[C@@H](Cc1ccccc1)C(=O)[C@@]1(C)CO1
Potency [5]: 0.273 µM (active)
Potency [6]: 0.685 µM (active)
Potency [7]: 0.685 µM (active)
Potency [8]: 0.769 µM (active)
activity change, negative = inhibition [11]: -97.7%

C=C(C)[C@@H]1CC[C@]2(C(=O)O)CC[C@]3(C)[C@H](CC[C@@H]4[C@@]5(C)CC[C@H](O)C(C)(C)[C@@H]5CC[C@]43C)[C@@H]12
parasite growth, % of DMSO control [12]: 60.5%
growth, % of control [13]: 208%
Potency [5]: inactive
Potency [6]: inactive
Potency [7]: inactive
Potency [8]: inactive
Potency [9]: inactive
Potency [11]: inactive

Oc1ccc(-c2nc(-c3ccc(F)cc3)c(-c3ccncc3)[nH]2)cc1
Potency [10]: inactive
outcome [1]: inactive
outcome [2]: inactive
outcome [4]: inactive
Potency [5]: inactive
Potency [6]: inactive
Potency [7]: inactive
Potency [8]: inactive
Potency [9]: inactive

CC1(C)CC(=O)c2c(C(F)(F)F)nn(-c3ccc(C(N)=O)c(NC4CCC(O)CC4)c3)c2C1 (stereo unspecified)
Potency [5]: 1.09 µM (active)
Potency [6]: 0.611 µM (active)
Potency [7]: 0.769 µM (active)
Potency [8]: 0.273 µM (active)
activity change, negative = inhibition [11]: -89.6%

CN1CCN(Cc2ccc(NC(=O)Nc3ccc(Oc4cc(NC(=O)C5CC5)ncn4)cc3)cc2C(F)(F)F)CC1
Potency [5]: 2.43 µM (active)
Potency [6]: 1.53 µM (active)
Potency [7]: 0.968 µM (active)
Potency [8]: 1.72 µM (active)
Potency [11]: 1 µM (active)

COc1cccc(-c2cc(=O)c3ccccc3o2)c1N
outcome [1]: inactive
outcome [2]: inactive
outcome [4]: inactive
Potency [5]: inactive
Potency [6]: inactive
Potency [7]: inactive
Potency [8]: inactive
Potency [9]: inactive
Potency [11]: inactive

O=C1NC(=O)/C(=C/c2ccc(-c3ccc(F)cc3O)o2)S1
outcome [4]: inactive
Potency [5]: inactive
Potency [6]: inactive
Potency [7]: inactive
Potency [8]: inactive
Potency [9]: inactive
Potency [11]: inactive

Cc1ccc(C(=O)N(CCCN)[C@@H](c2oc3cc(Cl)ccc3c(=O)c2Cc2ccccc2)C(C)C)cc1
Potency [5]: inactive
Potency [6]: inactive
Potency [7]: inactive
Potency [8]: inactive
activity change, negative = inhibition [11]: -98.4%

NC(=O)Nc1sc(-c2ccc(F)cc2)cc1C(N)=O
Potency [5]: 0.432 µM (active)
Potency [6]: 0.273 µM (active)
Potency [7]: 0.137 µM (active)
Potency [8]: 0.273 µM (active)
activity change, negative = inhibition [11]: -30.6%

c1ccc(CNc2nc(NCc3ccccc3)c3ccccc3n2)cc1
Potency [5]: 19.3 µM (active)
Potency [6]: 24.3 µM (active)
Potency [7]: 24.3 µM (active)
Potency [8]: 3.85 µM (active)
Potency [11]: 22.4 µM (active)

Cc1cc(Nc2cc(NC(=O)c3c(Cl)cccc3Cl)ccn2)nc(N)n1
Potency [5]: 6.11 µM (active)
Potency [6]: 3.06 µM (active)
Potency [7]: 3.06 µM (active)
Potency [8]: 3.85 µM (active)
Potency [11]: 1.41 µM (active)

O=C1c2cccc(O)c2C(=O)c2c(O)cc(CO)cc21
activation [14]: 4.08% (inactive)
Potency [15]: 12.2 µM (active)
parasite growth, % of DMSO control [12]: 321%
growth, % of control [13]: 568%
Potency [5]: inactive
Potency [6]: inactive
Potency [7]: inactive
Potency [8]: inactive
Potency [9]: inactive
activity change, negative = inhibition [11]: -12.6%

Cc1csc(-c2nnc(Nc3ccc(Oc4ncccc4-c4ccnc(N)n4)cc3)c3ccccc23)c1
Potency [5]: inactive
Potency [6]: 6.85 µM (active)
Potency [7]: 19.3 µM (active)
Potency [8]: inactive
Potency [11]: 15.8 µM (active)

O=C1c2ccccc2-[n+]2ccc3c([nH]c4ccccc43)c21
Potency [5]: 4.85 µM (active)
Potency [6]: 4.32 µM (active)
Potency [7]: 6.11 µM (active)
Potency [8]: 3.06 µM (active)
Potency [11]: 1.26 µM (active)

COc1ccc(CCC(=O)Nc2nc3ccc(Cl)cc3s2)cc1OC
Potency [5]: inactive
Potency [6]: inactive
Potency [7]: inactive
Potency [8]: inactive
Potency [9]: inactive

Cc1cc(CN2CCN(c3c(Br)cnc4nc(-c5ccc(N6CCN(C)CC6)cc5)[nH]c34)CC2)no1
Potency [5]: inactive
Potency [6]: inactive
Potency [7]: inactive
Potency [8]: inactive
Potency [11]: 3.16 µM (active)

COc1cc(SC)ccc1C(=O)N1CCC(Cc2ccccc2)CC1
outcome [4]: inactive
Potency [5]: inactive
Potency [6]: inactive
Potency [7]: inactive
Potency [8]: inactive
Potency [9]: inactive

CNC(=O)c1ccc(C)c(-n2c(C)cc(OCc3ccc(F)cc3F)c(Br)c2=O)c1
Potency [5]: inactive
Potency [6]: inactive
Potency [7]: inactive
Potency [8]: inactive
Potency [11]: 22.4 µM (active)

Nc1ncnc2c1c(-c1cnc3[nH]ccc3c1)nn2C1CCCC1
Potency [5]: 6.85 µM (active)
Potency [6]: 1.72 µM (active)
Potency [7]: 2.17 µM (active)
Potency [8]: 6.11 µM (active)
Potency [11]: 10 µM (active)

C=CC(=O)N1CCc2ccc(-n3c(=O)ccc4cnc5ccc(-c6cnn(C)c6)cc5c43)cc21
Potency [5]: inactive
Potency [6]: inactive
Potency [7]: inactive
Potency [8]: inactive
Potency [11]: 3.55 µM (active)

O=C(Nc1cccc(Nc2ncc(Br)c(NCCc3cnc[nH]3)n2)c1)N1CCCC1
Potency [5]: inactive
Potency [6]: 21.7 µM (active)
Potency [7]: 27.3 µM (active)
Potency [8]: inactive
activity change, negative = inhibition [11]: -97.2%

C[C@@H](c1ncncc1F)[C@](O)(Cn1cncn1)c1ccc(F)cc1F
parasite growth, % of DMSO control [12]: 65.8%
growth, % of control [13]: 94.6%
Potency [5]: inactive
Potency [6]: inactive
Potency [7]: inactive
Potency [8]: inactive
Potency [9]: inactive
activity change, negative = inhibition [11]: -26.1%
